Screens: PubChem, National Center for Advancing Translational Sciences (NCATS)
SARS PLpro yeast = qHTS of Yeast-based Assay for SARS-CoV PLP; AID 485353, 2010; actives 0.19% (n = 330,000); Potency, µM (highest dose often 32.9 µM), actives largely listed as activators; S. cerevisiae expressing SARS-CoV PLpro, growth rescue; calls by dose curve; also: nearly all actives have a fitted effect of over 55% in size
Pf growth 96h = Primary qHTS for delayed death inhibitors of the malarial parasite plastid, 96 hour incubation; P. falciparum luciferase reporter growth, 96 h; actives 6.9% (n = 320,000); Potency, µM (series often up to 28.7 µM), actives largely listed as inhibitors
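Cell-based qHTS: luciferase-tagged P. falciparum in erythrocytes (2% hematocrit, 0.05% parasitemia final) incubated with compounds for 96 hours, 37 C, 5% CO2; luciferase detection reagent then added and luminescence measured.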
AMA1 RON2 block = qHTS for Inhibitors of AMA1-RON; Towards Development of Antimalarial Drug Lead: Primary Screen; AlphaScreen AMA1-biotinylated RON2 peptide binding; Potency, µM (top dose mostly 58.2 µM), hits mostly inhibitors; actives 0.2% (n = 360,000); AID 720542, 2013; also: nearly all actives have a fitted effect of over 45% in size
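AMA1 (3D7) with his tag at 25 nM final met compounds first, then biotinylated RON2 peptide at 25 nM; detection used donor plus acceptor beads, 10 µg/mL apiece, read by AlphaScreen after 30 min at room temperature.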
Cycloheximide cs = Cycloheximide Counterscreen for Small Molecule Inhibitors of Shiga Toxin; cell reporter, cycloheximide protein synthesis inhibition counterscreen; max response, %; actives 12% (n = 300,000); AID 2314, 2010; in the data active = max response mostly above about 13%, no sharp cut-off; inactive = mostly below about 14%; also: read at 38.3 µM for the half of the compounds with a filed dose
Pf growth 48h = Primary qHTS for delayed death inhibitors of the malarial parasite plastid, 48 hour incubation; Potency, µM (doses to about 28.7 µM), usual class: inhibitors; actives 5.9% (n = 310,000); P. falciparum luciferase growth in erythrocytes, 48 h
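Luminescence readout; reporter = integrated firefly luciferase in P. falciparum. RBC culture at 2% hematocrit, 0.1% parasitemia final, 37 C/5% CO2; decreased signal taken as growth inhibition.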
Shiga toxin inh = A qHTS for Small Molecule Inhibitors of Shiga Toxin. Vero cells, Shiga toxin protein synthesis inhibition reporter. inhibition, % at 38.7 µM. actives 9.2% (n = 290,000). AID 2315, 2010; in the data active = inhibition mostly above about 28%, no sharp cut-off; inactive = mostly below about 43%
A number is an active result; - = inactive; ? = inconclusive; . = no result given; + = active, no number; [ ] = remark or other dose. Rows were chosen to be rich in hits. Some 19% of all compounds tested hit in one or more screens of this group. Unless noted, calls follow the shape of the dose curve; as a rule, active = well fitted curve in the direction sought with a large enough effect; inconclusive = small, poorly fitted or top-dose-only effect, or another doubt; inactive = no such curve, though single readings can be large; an effect the other way counts as inactive or inconclusive.

SMILES	SARS PLpro yeast	Pf growth 96h	AMA1 RON2 block	Cycloheximide cs	Pf growth 48h	Shiga toxin inh
COc1ccc(-c2cc(C(F)(F)F)n3nc(C(=O)N(C)Cc4ccccc4)cc3n2)cc1OC	-	-[5.75 µM]	-	-	6.6µM	-
COc1cc(CCC(=O)NCc2ccc3c(c2)OCO3)cc(OC)c1OC	-	-	-	-	-	-
ONCc1ccccc1	.	.	.	-	.	-
CCOC(=O)c1csc(-c2sccc2Br)n1	-	-	-	51	-	54
C=CCCN(C(CC(C)C)C(=O)OC)S(=O)(=O)c1ccccc1Br (stereo not drawn)	-	12µM	-	-	?	-
CCCc1nnc(NC(=O)CCC(=O)NCc2ccc(OC)cc2)s1	-	-	-	-	-	-
CCC(O)(CC)C(=O)NN(C(=O)Nc1csc2c1CCCC2)c1ccccc1	-	1.31µM	-	-	1.65µM	-
CCN1CCN(Cc2cc(Br)cc(Br)c2O)CC1	-	.	-	-	1.7µM	-
COc1ccc(CCC(=O)Nc2nc(-c3ccncc3)cs2)cc1	-	?	.	-	?	-
C[C@@H](NC(=O)c1cc2c([nH]c3ccccc32)c(-c2ccccc2)n1)C(=O)O	-	?	-	-	-[0.00184 µM]	-
CC(=O)Nc1ccc(OS(=O)(=O)c2cc(Cl)ccc2C)cc1	-	-	-	-	?	-
O=C(CSc1nc2sc3c(c2c(=O)n1-c1ccccc1)CCCC3)NCc1ccco1	-	?	-	-	-	-
NS(=O)(=O)c1ccc(CCNC(=S)NC(=O)c2ccccc2Br)cc1	-	.	-	.	.	.
COCCn1c(SC(C(=O)Nc2cc(C)ccc2OC)c2ccccc2)nnc1-c1ccc(Cl)cc1 (stereo not drawn)	-	9.3µM	-	-	13µM	-
Cc1csc(=O)n1CCC(=O)OCC(=O)Nc1ncc(Cl)cc1Cl	-	-	-	.	-	.
COCCn1ccc2c(OCC(=O)NCc3ccccc3)cccc2c1=O	-	-	-	.	?	.
CCN1CCN(C(=O)/C=C/c2ccccc2[N+](=O)[O-])CC1	-	-	-	-	-	-
O=C(COC(=O)CCC1CCCC1)Nc1ccc(F)cc1	-	-	-	.	-	.
CCOC(=O)Nc1ccc(Oc2ccccc2)cc1	-	?	-	36	-	121
CCN(Cc1nc2ccccc2c(=O)[nH]1)C(=O)c1ccc(C)c(NC(=O)c2ccco2)c1	-	13µM	-	.	-	.
COc1ccc(NS(=O)(=O)c2ccc(C)c(NC(=O)CN3C(=O)NC4(CCCC4)C3=O)c2)cc1	-	-	-	.	?	.
CCn1cc(C(=O)NCCCN(C)c2ccccc2)c(=O)c2cc(S(=O)(=O)N(C)C)ccc21	-	15µM	-	-	?	-
COc1ccc2cnn(-c3ccc(OC(F)(F)Cl)cc3)c(=O)c2c1OC	-	-	-	-	-	-
CN1CCN(C(c2cccc(C(F)(F)F)c2)c2nnnn2Cc2ccccc2)CC1 (stereo not drawn)	-	-	-	-	?	-
N#CC(C(=O)Nc1ccccc1)=C1Nc2ccccc2N1	-	.	-	-	-	75
SMILES	SARS PLpro yeast	Pf growth 96h	AMA1 RON2 block	Cycloheximide cs	Pf growth 48h	Shiga toxin inh
CC(C)(C)NC(=O)COC(=O)c1ccccc1Nc1ccc(SC(F)F)cc1	-	?	-[11.6 µM]	55	?	67
Cc1ccc(NC(=O)CN2CCOCC2)c(Br)c1	-	?	-	23	-	.
CCOc1ccc(S(=O)(=O)n2cc(-c3ccccc3)c(N)n2)cc1	-	?	-	-	?	-
CCSc1nnc(NC(=O)CCc2ccc(OC)cc2)s1	-	-	-	-	-	-
O=C(c1ccc(Cl)cc1)[C@@H]1[C@@H]2C(=O)N(c3cccc4ccccc34)C(=O)[C@@H]2C2c3ccccc3C=NN21 (stereo partly drawn)	-	-	-	-	-	-
C[N+]12CCC(CC1)C(C(O)(c1ccccc1)c1cccs1)C2 (stereo not drawn)	-	2.62µM	-	-	11.7µM	-
CC(=O)N/C(=N/c1nc(C)cc(C)n1)Nc1ccc(NC(C)=O)cc1	-	9.3µM	-	-	?	-
CCOC(=O)C1C(=O)NC(c2ccccc2)=NC1c1ccc(O)c(OC)c1 (stereo not drawn)	-	-	-	-	-	-
COCCn1c(NC(=S)NC(=O)C23CC4CC(CC(C4)C2)C3)cc(=O)[nH]c1=O	-	15µM	-	-	?	-
COc1ccc(C(=O)O/N=C2\C(=O)N(C)c3ccccc32)cc1	.	.	-	.	.	.
O=C(Nc1ccccc1F)Nc1ccccc1OC(F)F	-	-	-	25	-	-
CCOC(=O)c1ccc(Nc2nc(C(=O)OCC)nc3ccccc23)cc1	-	-	-	-	9.3µM	-
Cc1ccc(SCCc2ccc(C)nc2)cc1	-	-	-	22	-	+
CCN1CCN(c2ccc(NC(=O)c3cccc(F)c3)cc2Cl)CC1	-	-	-	18	-	97
CC1CCC(C(C)C)C(OC(=O)CSc2n[nH]c(=O)[nH]c2=O)C1 (stereo not drawn)	-	13µM	-	-	-	-
CCCCC(OC(=O)CN1C(=O)COc2ccccc21)C(=O)NC1CCCCC1 (stereo not drawn)	-	-	-	-	-	-
Cc1ccc(Nc2nnc(-c3ccc4c(c3)OCO4)o2)c(C)c1	-	-	-	31.9	-	62.5
CCCCNC(=O)COCc1cc(-c2ccc3c(c2)OCO3)on1	-	?	-	-	-[0.00184 µM]	47
CCCCNC(=O)C1(C)CCC(=O)N1CCCn1ccnc1 (stereo not drawn)	.	.	-	.	.	.
Clc1ccccc1Cn1nnc(-c2ccccc2)n1	-	-	-	53	?	105
CC1CCCN(C(=O)c2cc3c(=O)n4ccccc4nc3s2)C1 (stereo not drawn)	-	-	-	34	-	78
O=C(CN1C(=O)CSc2ncccc21)NCCN1CCOCC1	-	?	-	-	.	-
CCC(OC(=O)c1ccco1)C(=O)NCc1ccc2c(c1)OCO2 (stereo not drawn)	-	-	-	-	-	-
O=C1N(c2ccccc2)C(c2cccnc2)N2CCCN12 (stereo not drawn)	-	-	-	-	-	-
Cc1ccc2nc(C3CCN(C(=O)c4ccco4)CC3)[nH]c2c1	-	-	-	-	-	-
SMILES	SARS PLpro yeast	Pf growth 96h	AMA1 RON2 block	Cycloheximide cs	Pf growth 48h	Shiga toxin inh
COc1cccc(C(O)c2nc(-c3ccc(F)c(Cl)c3)cs2)c1 (stereo not drawn)	.	.	-	.	.	.
Nc1nnnn1CC(=O)N/N=C/c1cc([N+](=O)[O-])ccc1O	-	-	-	-	?	-
Cc1ccc(-c2nnn(CC(=O)N(c3ccc(F)cc3)C(C(=O)NC3CCCC3)c3ccncc3)n2)o1 (stereo not drawn)	-	?	-	-	-	-
CC(C)(C)C(=O)COc1ccccc1[N+](=O)[O-]	-	-[1.15 µM]	-	-	-	-
CCOc1cc2c(cc1OCC)-n1cccc1C(c1ccc(C(C)C)cc1)NC2 (stereo not drawn)	-	?	?	-	8.28µM	-
COC(=O)C1=C(c2ccc(OC)c(OC)c2)C[C@@H]2CC[C@H]1N2C(=O)NCc1cc(C)oc1C(F)(F)F	-	?	-	.	9.28µM	.
O=[N+]([O-])c1cccc2[nH]ncc12	.	.	-	.	.	.
